Hits are enriched below; roughly 1.2% of the tested compounds scored in any of these assays.
Akt phos inh = HTS Assay for Inhibitors of Akt Phophorylation: Primary Screen; Neuro2A IGF-stimulated pAkt S473 HTRF, 20 min; active compounds read low; activity change, % for hits at 50 µM; 360,000 compounds, 0.32% hits; AID 651550, 2012; in the data active = activity change below about -80%; inconclusive = mostly about -51% to -80%; note: % is set by controls: 0 for no effect and ±100 for the full control effect
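Neuro2A cells in DMEM with 0.5% FBS, overnight at 37 deg C, given compound at single 50 µM final, then IGF (6 nM final) for 20 min at 37 deg C. Lysed; phospho-Akt Ser473 by HTRF after 24 h, 665/615 ratio.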
RXFP1 agonist = qHTS Assay for Agonists of the Relaxin Receptor RXFP1. Relaxin receptor 1 (Homo sapiens), Q9HBX9. HEK293T-RXFP1 cAMP TR-FRET, 30 min; response scale: percent of porcine relaxin response, buffer zero. Potency, µM (titrated, usually from 57.5 µM), inactives show at the highest dose activation, usual class: activators. 370,000 compounds, 0.3% hits. AID 2676, 2010; active = well fitted activation curve with a large enough effect; inconclusive = small, poorly fitted or top-dose-only effect; note: potency is the fitted concentration of half-maximal effect; % is set by controls: 0 for no effect and ±100 for the full control effect; nearly all actives have a fitted effect of over 60% in size
Target sequence (Q9HBX9 whole entry, looked up): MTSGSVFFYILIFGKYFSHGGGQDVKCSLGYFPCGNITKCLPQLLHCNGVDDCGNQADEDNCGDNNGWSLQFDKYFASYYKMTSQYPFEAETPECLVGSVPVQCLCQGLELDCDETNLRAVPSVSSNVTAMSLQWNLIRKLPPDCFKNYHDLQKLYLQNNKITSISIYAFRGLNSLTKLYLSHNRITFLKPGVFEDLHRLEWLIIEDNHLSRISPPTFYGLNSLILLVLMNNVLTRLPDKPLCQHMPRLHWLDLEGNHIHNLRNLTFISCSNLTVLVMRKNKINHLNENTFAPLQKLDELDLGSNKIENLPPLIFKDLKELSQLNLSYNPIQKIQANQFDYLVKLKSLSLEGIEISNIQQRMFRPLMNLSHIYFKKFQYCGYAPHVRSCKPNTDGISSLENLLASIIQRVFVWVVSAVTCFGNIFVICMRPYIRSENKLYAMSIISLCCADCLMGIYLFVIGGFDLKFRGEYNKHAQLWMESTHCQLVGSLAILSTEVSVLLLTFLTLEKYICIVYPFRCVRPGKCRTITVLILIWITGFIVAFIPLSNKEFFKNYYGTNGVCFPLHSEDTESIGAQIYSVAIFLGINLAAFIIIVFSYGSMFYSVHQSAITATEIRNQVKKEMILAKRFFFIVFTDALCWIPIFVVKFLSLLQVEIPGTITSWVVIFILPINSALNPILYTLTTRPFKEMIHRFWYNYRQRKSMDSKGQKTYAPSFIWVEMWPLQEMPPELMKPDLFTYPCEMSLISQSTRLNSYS
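HEK293 cells stably expressing RXFP1, treated 30 min at 37C with compounds plus PDE4 inhibitor Ro 20174; cAMP measured by HTRF TR-FRET. Normalized to buffer and 29 nM porcine relaxin; EC50 by Hill fit.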
RXFP1 antagonist = qHTS Assay for Antagonists of the Relaxin Receptor RXFP1; AID 1259400, 2018; HEK293-RXFP1, relaxin-stimulated cAMP HTRF, 30 min; active compounds read low; activity change, negative = inhibition, % at 57.5 µM; 350,000 compounds, 0.59% hits; Relaxin receptor 1 (Homo sapiens), Q9HBX9;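 active = activity change of -60% or lower, but not beyond a set lower limit; inconclusive = change between -60% and -40%, or beyond the set limit; inactive = change above -40%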; note: % is set by controls: 0 for no effect and ±100 for the full control effect
gsp agonist = qHTS for Agonist of gsp, the Etiologic Mutation Responsible for Fibrous Dysplasia/McCune-Albright Syndrome: qHTS; 340,000 compounds, 0.13% hits; gsp mutant cells, cAMP HTRF, 30 min; AID 624287, 2012; Potency, µM (titrated, usually from 76.9 µM), for inactives: top-dose activation (cAMP increase), hits mostly activators; active = well fitted activation curve with a large enough effect; inconclusive = small, poorly fitted or top-dose-only effect, or another doubt; inactive = no such curve, though single readings can be large or run the other way; cell line not stated here;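 note: phosphodiesterase inhibitor Ro 20-1724 added with compounds to block cAMP breakdown; potency is the fitted concentration of half-maximal effect; nearly all actives have a fitted effect of over 60% in size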
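Cells stably selected in G418 were plated at 2000/well, grown 16-24 hr, then given compounds in DMSO with the PDE inhibitor […] (300 uM solution added) for 30 min at 37C; cAMP was read by HTRF.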
gsp antagonist = qHTS for Antagonists of gsp, the Etiologic Mutation Responsible for Fibrous Dysplasia/McCune-Albright Syndrome: qHTS; gsp-mutant cells, cAMP HTRF, 30 min; Potency, µM (titrated, usually from 76.9 µM), for the others: top-dose activity change, negative = inhibition, most hits filed as inhibitors; 340,000 compounds, 0.4% hits; calls by dose curve; cell line not stated here;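 note: intracellular cAMP measured with PDE inhibitor Ro 20-1724 present during compound exposure; potency is the fitted concentration of half-maximal effect; % is set by controls: 0 for no effect and ±100 for the full control effect; nearly all actives have a fitted effect of over 65% in size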
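HTRF cAMP read-out (cAMP-d2 plus anti-cAMP antibody-K in lysis buffer, 30 min RT). Before lysis, cells are exposed to compounds with […] for 30 min at 37C in DPBS containing Ca/Mg, BSA and Tween 20.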
Active calls of the source: *; ! = not confirmed by another sample; [ ] = another dose, or the depositor's remark.

COc1ccccc1N1CCN(c2nc3ccccc3nc2C(C#N)C(=O)OC(C)C)CC1 (stereo unspecified) was read as Akt phos inh -97%*, RXFP1 agonist 2%, RXFP1 antagonist -12, gsp agonist -40% and gsp antagonist -12%.
`COc1cccc(OC)c1C(=O)Nc1ccc2c(c1)Cc1ccccc1-2` gave Akt phos inh inactive, RXFP1 agonist 0%, RXFP1 antagonist -21, gsp agonist -7%[15.4 µM] and gsp antagonist -32%.
Cc1ccc(Cl)cc1N1CCN(C(=O)c2ccc(NC(=O)c3nsc4ccccc34)cc2)CC1 was read as RXFP1 agonist 0% and RXFP1 antagonist -8.
Screening COC(=O)c1ccccc1N=Nc1c(N)[nH][nH]c1=O returned Akt phos inh inactive, RXFP1 agonist -5%, RXFP1 antagonist inconclusive, gsp agonist 20% and gsp antagonist 40µM*.
For O=C(Nc1ccc(Cl)cc1)Nc1cccc2nsnc12 the results were Akt phos inh inactive, RXFP1 agonist 4%, RXFP1 antagonist -35, gsp agonist 5% and gsp antagonist 40µM*.
COc1cccc(CNC(=O)c2ccc3c(c2)N(C)C(=O)C2CCCCN32)c1 (stereo unspecified) was read as RXFP1 agonist 1% and RXFP1 antagonist 0.
Cc1ccc(CNC(=O)CSc2c3c(nc4cc(Cl)ccc24)CCCC3)o1 was read as Akt phos inh -103%*, RXFP1 agonist 7%, RXFP1 antagonist 12, gsp agonist inconclusive and gsp antagonist 1%.
`Cc1cccc(C(=O)Nc2nnc(S(=O)(=O)N(C)Cc3ccco3)s2)c1` gave Akt phos inh inactive, RXFP1 agonist 14µM*!, RXFP1 antagonist 3, gsp agonist 38% and gsp antagonist -9%.
Cc1ccccc1NC(=O)c1c(C)oc2ccc(O)c(CN3CCCC3)c12 was read as RXFP1 agonist 11% and RXFP1 antagonist -8.
CC(=O)Nc1ccc(S(=O)(=O)N2CCC(n3cnc4cc(F)ccc43)CC2)cc1 was read as Akt phos inh -106%*, RXFP1 agonist 3%, RXFP1 antagonist -7, gsp agonist 1% and gsp antagonist 5%.
Screening O=C(Nc1cc(C(F)(F)F)ccc1N1CCOCC1)c1cccnc1Cl returned Akt phos inh -111%*, RXFP1 agonist 0%, RXFP1 antagonist -2, gsp agonist -3% and gsp antagonist -9%.
Screening Cn1c(=O)c2cc(C(=O)N3CCN(c4cccc(C(F)(F)F)c4)CC3)sc2c2ccccc21 returned RXFP1 agonist 4% and RXFP1 antagonist -3.
COc1ccccc1NC(=O)C(Cc1ccccc1)NS(=O)(=O)c1ccc2c(c1)c(=O)n(C)c(=O)n2C (stereo unspecified) was read as RXFP1 agonist 1%.
Screening CC(=O)/C=C/C=C1/C2CCC(C2)C1(C)C (stereo unspecified) returned RXFP1 antagonist -20.
`CCC(=O)N1CCc2cc(CNC(=O)c3ccccc3C)ccc21` gave RXFP1 agonist 2% and RXFP1 antagonist -13.
Screening Cc1cc(C)c(C#N)c(SCCS(=O)(=O)Cc2ccc(Cl)cc2)n1 returned Akt phos inh -91%*, RXFP1 agonist inconclusive, RXFP1 antagonist 2, gsp agonist inconclusive and gsp antagonist 22%.
Screening Cc1cccc(Cn2cc(C(=O)Nc3ccc(F)c(C(F)(F)F)c3)ccc2=O)c1 returned RXFP1 agonist 4% and RXFP1 antagonist -9.
Screening COc1ccc(CCC(=O)Nc2cc(Cl)ccc2N2CCN(C)CC2)cc1 returned Akt phos inh -107%*, RXFP1 agonist 4%, RXFP1 antagonist -2, gsp agonist -20% and gsp antagonist 1%.
Screening CC[C@@]1(O)C(=O)OCc2c1cc1n(c2=O)Cc2c-1nc1ccccc1c2/C=N/OC(C)(C)C returned RXFP1 antagonist -18.
Cc1[nH]cnc1-c1ccc(Cl)cc1 was read as RXFP1 antagonist 13.

Compound activity as filed in PubChem BioAssay.
